Assay outcomes deposited in PubChem BioAssay by The Scripps Research Institute Molecular Screening Center.
LYPLA2 inh: blocks human lysophospholipase 2, a PME1 counter-screen | AID 2177 | recombinant LYPLA2, FP-Rh probe fluorescence polarization | inhibition, % at 5.9 µM | 320,000 tested, 0.38% active;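 active = inhibition above the screen-wide mean plus 3 SD, limit set per campaign, cut at about 26% in these data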;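 note: 0% = LYPLA2 with DMSO and 100% = wells lacking LYPLA2 enzyme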
Target sequence (O95372 whole entry, looked up): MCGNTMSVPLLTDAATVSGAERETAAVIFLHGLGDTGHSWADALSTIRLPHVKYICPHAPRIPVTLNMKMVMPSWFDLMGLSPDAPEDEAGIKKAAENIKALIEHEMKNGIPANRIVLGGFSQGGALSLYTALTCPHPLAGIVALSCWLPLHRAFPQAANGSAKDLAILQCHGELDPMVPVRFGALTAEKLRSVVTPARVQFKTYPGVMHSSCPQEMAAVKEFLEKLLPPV
GSTO1 counter: blocks human GSTO1 in RBBP9 counter-screen; 300,000 tested, 1.1% active; AID 1974; P78417; inhibition, % at 5.96 µM; recombinant GSTO1, activity-based probe fluorescence polarization;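 active = inhibition above the campaign mean inhibition plus 3 SD, cut at about 35% in these data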;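 note: 0% = GSTO1-1 with DMSO and 100% = wells lacking GSTO1-1 enzyme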
Target sequence (P78417 whole entry, looked up): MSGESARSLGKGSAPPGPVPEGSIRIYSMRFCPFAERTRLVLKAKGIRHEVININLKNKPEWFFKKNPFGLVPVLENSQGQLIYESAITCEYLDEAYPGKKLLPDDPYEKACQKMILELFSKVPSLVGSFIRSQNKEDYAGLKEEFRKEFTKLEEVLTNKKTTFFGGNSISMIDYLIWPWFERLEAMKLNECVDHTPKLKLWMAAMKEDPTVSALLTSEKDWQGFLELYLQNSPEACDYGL
PREPL inh: human PREPL enzyme inhibition | Q4J6C6 | recombinant PREPL, fluorescence polarization activity-based probe | inhibition, % at 5.96 µM | 320,000 tested, 0.68% active; in the data active = inhibition above about 43%;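 note: 0% = enzyme with DMSO and 100% = wells lacking enzyme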
Fam108B inh: counter-screen for RBBP9 inhibitors: inhibitors of mouse Fam108B; recombinant Fam108B, FP-Rh probe fluorescence polarization; 300,000 tested, 0.33% active; inhibition, % at 9.51 µM;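 active = inhibition above the screen mean inhibition plus 3 SD, computed separately per campaign, cut at about 18% in these data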;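 note: inhibitors lower polarization as less probe binds the enzyme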
LYPLA1 inh: LYPLA1 (human) inhibition in PME1 counter-screen; 320,000 tested, 0.16% active; recombinant LYPLA1, FP-Rh probe fluorescence polarization; AID 2174; inhibition, % at 5.9 µM;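 active = inhibition above the mean of all tested compounds plus 3 SD, set per campaign, cut at about 14% in these data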;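 note: inhibitors block serine hydrolase probe labeling of LYPLA1 so polarization falls; 0% = enzyme with DMSO and 100% = wells lacking LYPLA1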
PME-1 inh: blocks human protein phosphatase methylesterase 1; 320,000 tested, 0.53% active; Q9Y570; AID 2130; recombinant PME-1, FP-Rh probe fluorescence polarization; inhibition, % at 5.9 µM;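 active = inhibition above the campaign mean of all compounds plus 3 SD, cut at about 26% in these data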;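 note: competitive labeling of PME-1 active site by serine hydrolase directed probe; 0% = PME-1 with DMSO and 100% = wells lacking PME-1 enzyme; inhibitors block probe labeling so polarization falls and inhibition rises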
* hit, by the source's call; . = no result given. The list is not random: actives were taken first. Their share in the collection is about 1.9%.

SMILES	LYPLA2 inh	GSTO1 counter	PREPL inh	Fam108B inh	LYPLA1 inh	PME-1 inh
COc1cc(/C=C2\CCc3c2nc2ccccc2c3C(=O)O)cc(OC)c1OC	3	35*	5	11	-5	-6
C=CCn1cnc2c(nnn2Cc2ccc(F)cc2)c1=O	0	5	-2	-1	1	-1
CCCCN1C(=N)N([C@@H](C)CN2CCC[C@H]2CN2C(N)=NC[C@H]2C(C)C)C[C@H]1[C@H](C)CC	.	.	40	.	.	.
O=C(CCl)Nc1ccc(Oc2cnc3ccccc3n2)cc1	5	86*	4	0	1	8
CC1Oc2ccccc2C=C1/C=N/Nc1ccc(C(=O)O)cc1 (stereo not given)	3	9	5	0	7	34*
CC(OC(=O)Cc1n[nH]c(=O)c2ccccc12)C(=O)Nc1ccc(F)cc1Cl (stereo not given)	1	8	-8	0	1	-6
NC(=O)c1ccc(N2CCN(c3ccc(O)cc3)CC2)c([N+](=O)[O-])c1	32*	10	4	5	9	-1
N#CCCN(C(=O)CCl)c1cccc(Cl)c1	-2	87*	-4	-5	1	1
C/C(=N\NC(=O)c1ccccc1O)c1ccc(Br)s1	2	73*	0	1	3	-5
CCc1nnc(NC(=O)CSc2nnc(COc3cccc(C)c3)o2)s1	4	35*	11	4	0	3
COc1ccc(-c2cc(-c3ccccc3O)[nH]n2)cc1	-10	-14	-13	-7	-7	-4
Cc1cccc(Nc2nc(N)nc(CCl)n2)c1C	-4	65*	-11	-1	-1	-1
Cc1ccc(NC2=C(NCCO)C(=O)c3ccccc3C2=O)cc1	-3	49*	11	1	-6	9
CC(=O)c1ccc(S(=O)(=O)Nc2ccc(C(=O)N(C)CC(=O)Nc3cccc(C)c3C)cc2)cc1	4	.	4	.	0	-6
COc1ccc(-c2ccc(CNCc3ccccn3)o2)cc1Cl	4	2	51*	2	2	1
CCOc1cc(/C=N/Nc2nnc(C)n2N)ccc1O	8	37*	14	16	1	-1
Cc1ccc2oc(C(=O)NC3CCS(=O)(=O)C3)cc(=O)c2c1 (stereo not given)	5	3	-1	3	-1	0
CC(C)NC(=O)/C=C/C(=O)O	3	-2	6	-1	-2	-2
[O-]/C(=C(\C(=S)Nc1cccc2ccccc12)[n+]1ccccc1)c1cccs1	4	37*	35	12	-2	7
Oc1ccc(/C=N/Nc2ccc(C(F)(F)F)cn2)c(O)c1	-1	1	9	8	-6	37*
Brc1ccc(OCc2nc3ccccc3[nH]2)cc1	0	37*	10	-1	-5	-25
COc1ccc(NC(=O)c2ccc(C)o2)c([N+](=O)[O-])c1	4	2	3	-1	0	3
Cn1c(=O)c2c(nc(NCc3ccccc3)n2C)n(C)c1=O	-1	0	0	1	-2	5
O=C(O)CC(Cc1ccccc1)C(=O)NCC12CC3CC(CC(C3)C1)C2 (stereo not given)	-5	3	-7	0	-1	-4
COc1cc(/C=N/NC(=S)Nc2cccc(S(=O)(=O)N(C)C)c2)cc(OC)c1O	5	7	37	4	-2	29*
SMILES	LYPLA2 inh	GSTO1 counter	PREPL inh	Fam108B inh	LYPLA1 inh	PME-1 inh
Cn1c(=O)c2c(nc(CN3CCN(C(c4ccccc4)c4ccccc4)CC3)n2CCCO)n(C)c1=O	-2	3	7	-3	-2	30*
CC1CN(C(=O)CCNC(=O)c2ccc(Cl)cc2)CC(C)O1 (stereo not given)	-1	2	-1	3	4	4
COCC(C)NC(=O)NC1(C(F)(F)F)Oc2ccc(Cl)cc2O1 (stereo not given)	-2	36*	-7	-2	-6	-3
CCCc1cc(=O)n2nc(N3CCC(C(=O)Nc4c(F)c(F)c(F)c(F)c4F)CC3)sc2n1	5	1	6	2	-1	0
Nc1ccc(N=Nc2ccccc2)c(N)n1	8	-3	8	3	1	5
FC(F)(F)c1cccc(NC(=S)NNC(=S)Nc2cccc(C(F)(F)F)c2)c1	-21	-4	22	13	-21	33*
Cc1cccc(NC(=O)N2C3CCCC2CC(NC(=O)C(C)(C)C)C3)c1 (stereo not given)	7	1	10	4	2	5
COc1ccc(N2CCN(c3oc(-c4ccccc4OC)nc3C#N)CC2)cc1	10	-8	52*	4	7	-6
Cc1ccc2nc3n(c(=O)c2c1)-c1ccc(Cl)cc1C(=O)NC3Cc1ccccc1 (stereo not given)	-10	.	-2	.	-6	-7
Cc1ccc2nc(Cl)c(C#N)cc2c1	3	6	-5	2	4	-1
Cc1ccc(C)c(C(=O)C(C)Sc2nc3nn(-c4ccccc4)c(=O)c-3c3n2CCCCC3)c1 (stereo not given)	-2	-3	6	-1	-1	0
CC(C)Oc1ccc(C(=O)Nc2ccc(N3CCN(C(=O)c4ccco4)CC3)cc2)cc1	8	-5	8	2	3	-3
COc1ccc(S(=O)(=O)N2CCCCCC2)cc1C(=O)Nc1cc(C)ccn1	-6	.	7	.	-6	1
O=C(Nc1ccccc1Br)c1ccc(N2CCCC2=O)cc1	6	-1	3	-1	2	6
COCCN=c1scc(-c2cc(OC)c(OC)c(OC)c2)n1/N=C/c1c(C)[nH]c2ccccc12	-1	-2	23	4	-8	27*
COc1ccc(CCNC(=O)CSc2nc3[nH]c(=O)cc(O)c3s2)cc1	-1	.	7	.	-5	0
COc1ccc(S(=O)(=O)N2CCCCCC2)cc1C(=O)NCCOc1ccc(C)cc1	4	-5	18	-2	-1	28*
Cc1[nH]c2ccccc2c1/C=N/n1cnnc1	-1	-6	8	2	-1	4
COC(=O)CCCC1=CC2=CC(=O)C(C)(OC(=O)c3ccc(Cl)nc3)C(=O)C2=CO1 (stereo not given)	4	35*	-1	8	1	8
COc1ccc(C2c3ccc4ccccc4c3Oc3ncn(CCN4CCOCC4)c(=N)c32)cc1 (stereo not given)	-12	-9	44*	2	-13	2
COc1ccc(CC(=O)Nc2cccc(/C(C)=N/NC(=O)C3(C)CC3(Br)Br)c2)cc1 (stereo not given)	-5	-5	-4	0	-2	2
C=Cc1ccc(N=Cc2c(O)ccc3ccccc23)cc1	-5	30	25	5	2	2
C=CCN1C=C2C(=O)C(C)(OC(=O)CCC(=O)OC)C(=O)C=C2C=C1C1CC1 (stereo not given)	3	37*	20	-1	2	3
Cc1cc[n+](-c2nc3ccccc3nc2[N-]S(=O)(=O)c2ccccc2)cc1	1	4	14	8	-1	0
